Structures are written as SMILES.

Experimental findings from the supplement of paper PMC4206461 are described below.

For the experiment, the system named is Pseudomonas aeruginosa PA14 dppA1-A5 penta mutant + pBBR5.DppA1 (PA14_58350). The experiment in a line: respiration area under curve with compound as sole nitrogen source, 24 h (OmniLog AUC (arbitrary units)); higher = more respiration / better utilisation as nitrogen source, active = 2000 or more. The note with it: plate: PM8. The method, then: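 Biolog Phenotype MicroArray plates PM6-PM8: each di/tripeptide is the sole nitrogen source. Tetrazolium reduction was read in the OmniLog for 24 h at 37°C and summarised as area under the respiration curve (arbitrary units). Values below 2000 count as no respiration. Strain is the SBP penta mutant complemented with DppA1 on a plasmid under its native promoter. Lys/His/Cys peptides are excluded.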
Regarding `N[C@@H](Cc1ccc(O)cc1)C(=O)NCC(=O)NCC(=O)O`, the “respiration area under curve” value was 9440 (active).
